Experimental data: the supplement of paper PMC9844399
Structures can show the parent of a compound that is named as a salt.

tested on: HeLa; experiment: MALAT1 nuclear FISH intensity, robust Z-score vs DMSO; higher = more nuclear MALAT1 lncRNA, active = -3 or less; settings: 10 µM; 6 h
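Note: High-content confocal imaging of branched-DNA amplified FISH in 384-well plates, Hoechst-defined nuclei, score is well value minus plate DMSO median over DMSO robust SD, four wells per compound.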

SMILES | MALAT1 nuclear FISH intensity
CC(C)NC[C@H](O)COc1cccc2ccccc12 [(S)-(-)-propranolol HCl] | -0.625 (inactive)
c1ccc2c(c1)CCCC2C1=NCCN1 (centres undefined) | -0.177 (inactive)
CC(C)c1c(C(=O)Nc2ccccc2)c(-c2ccccc2)c(-c2ccc(F)cc2)n1CC[C@@H](O)C[C@@H](O)CC(=O)O [Atorvastatin hemicalcium salt] | -1.98 (inactive)
CCCCCCc1ccc(O)cc1O [Hexylresorcinol] | 0.141 (inactive)
CC(C)CCC[C@@H](C)[C@H]1CC[C@H]2[C@@H]3C(=O)C=C4C[C@@H](O)CC[C@]4(C)[C@H]3CC[C@]12C [7-Ketocholesterol] | -0.921 (inactive)
NC(=O)Cc1cccc(C(=O)c2ccccc2)c1N [Nepafenac] | -0.52 (inactive)
Cn1c(=O)c2[nH]cnc2n(C)c1=O [Aminophylline] | 0.535 (inactive)
Cc1ccc(O)c([C@H](CCN(C(C)C)C(C)C)c2ccccc2)c1 [Tolterodine Tartrate] | 0.345 (inactive)
C[C@@H]1C/C=C/C=C/C=C/C=C/[C@H](O[C@@H]2O[C@H](C)[C@@H](O)[C@H](N)[C@@H]2O)C[C@@H]2O[C@](O)(C[C@@H](O)C[C@H]3O[C@@H]3/C=C/C(=O)O1)C[C@H](O)[C@H]2C(=O)O [Natamycin] | 0.00726 (inactive)
CC(=O)CCCCn1c(=O)c2c(ncn2C)n(C)c1=O [Pentoxifylline] | 0.23 (inactive)
CC(/C=C/c1cccc(Oc2ccc(F)cc2)c1)N(O)C(N)=O (centres undefined) | -1.61 (inactive)
CCCCCCCC/C=C\CCCCCCCC(=O)OC[C@H](CO)OC(C)=O [1-Oleoyl 2-acetyl-glycerol] | 1.08 (inactive)
Cc1ccc(S(=O)(=O)N[C@@H](Cc2ccccc2)C(=O)CCl)cc1 [Tosyl-Phe-CMK (TPCK)] | 2.74 (inactive)
CC[C@H](CO)Nc1nc(NCc2ccccc2)c2ncn(C(C)C)c2n1 [Roscovitine] | -1.67 (inactive)
COc1ccc(O)cc1 [Mequinol] | -0.158 (inactive)
CCCCC/C=C\C/C=C\C/C=C\C/C=C\CCCC(=O)O[C@@H](CO)COCCCCCCCCCCCCCCCC [1-Hexadecyl-2-arachidonoyl-glycerol] | -0.812 (inactive)
CCC[C@H](N[C@H]1CCc2cc(F)cc(F)c2C1)C(=O)Nc1cn(C(C)(C)CNCC(C)(C)C)cn1 | -0.158 (inactive)
CCCCc1ncc(/C=C(\Cc2cccs2)C(=O)O)n1Cc1ccc(C(=O)O)cc1 [Eprosartan Mesylate] | 0.454 (inactive)
O=C(O)CNC(=O)C(CS)Cc1ccccc1 (centres undefined) [Thiorphan] | 0.676 (inactive)
